FMDV inh: antivirals against foot and mouth disease virus. FMDV antiviral cell-based qHTS. Potency, µM (titrated, usually from 57.9 µM), for inactives: top-dose activity change, negative = inhibition, usual class: inhibitors. 410,000 compounds, 1.2% hits. AID 1159524; calls by dose curve; tested in HEK293T cells; also: read-out not given here; potency is read from the fitted curve at half-maximal effect; nearly all actives have a fitted effect of over 45% in size
HCMV antiviral: blocks human cytomegalovirus replication; 410,000 compounds, 4.5% hits; activity change, negative = inhibition, % at 57.5 µM; HFF cells, HCMV-luciferase reporter, 72 h; active compounds read low; in the data active = activity change below about -60%; inconclusive = no clear call, values can overlap the other calls; inactive = above about -39%
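Inhibition of viral replication was scored as loss of reporter luminescence in HFFs infected with HCMV-luciferase (MOI 1 PFU/cell) for 72 h; compounds tested at 2 doses, normalized to buffer and Salinomycin controls.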
Sm TGR inh: S. mansoni TGR enzyme inhibition | Potency, µM (top dose mostly 114 µM), inactives show at the top dose activity change, negative = inhibition, usual class: inhibitors | Q962Y6 | 360,000 compounds, 3% hits | purified TGR, DTNB reduction, TNB absorbance 405 nm; also: potency is read from the fitted curve at half-maximal effect; nearly all actives have a fitted effect of over 60% in size
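First, TGR (20 nM dispensed) and NADPH were mixed with compound. Second, a 15 min room-temperature incubation followed. Third, further NADPH and then DTNB were added to start the reaction. Finally, TNB absorbance was monitored kinetically.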
HCV inh: inhibitors of hepatitis C virus infection; Huh7.5.1 HCVcc-Cre infection, luciferase reporter, 44 h; Potency, µM (series often up to 41.8 µM), for inactives: at the top dose activity change, negative = inhibition, usual class: inhibitors; 340,000 compounds, 3.4% hits; AID 651820; also: potency is read from the fitted curve at half-maximal effect
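Luciferase read-out (15 sec integration) after a 15 min room-temperature substrate step quantifies HCVcc-Cre infection. Cells, 1,000 per well, had compound added 4 h post-plating, then virus at ~0.5 moi, and were cultured 44 h.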
Vaccinia mCherry: vaccinia inhibition (mCherry reporter); Vaccinia virus mCherry reporter infection, fluorescence; Potency, µM (doses to about 36.5 µM), for inactives: top-dose activity change, negative = inhibition, usual class: inhibitors; 310,000 compounds, 0.63% hits; AID 720579; calls by dose curve; tested in A549 cells; also: potency is read from the fitted curve at half-maximal effect; nearly all actives have a fitted effect of over 35% in size
VACV Venus inh: inhibitors of vaccinia virus (Venus reporter); Vaccinia virus Venus reporter expression, fluorescence; Potency, µM (titrated, usually from 36.5 µM), inactives show at the highest dose activity change, negative = inhibition, usual class: inhibitors; 330,000 compounds, 0.46% hits; AID 720580; calls by dose curve; tested in A549 cells; also: potency is read from the fitted curve at half-maximal effect; nearly all actives have a fitted effect of over 30% in size
An asterisk follows results filed as active; i = inactive; ? = inconclusive; . = no result given; ! = not active in a repeat; [ ] = dose if it differs, or a comment. The list is not random: actives were taken first. Their share in the collection is about 9.3%. Unless noted, calls follow the shape of the dose curve; as a rule, active = well fitted curve in the direction sought with a large enough effect; inconclusive = small, poorly fitted or top-dose-only effect, or another doubt; inactive = no such curve, though single readings can be large; an effect the other way counts as inactive or inconclusive. % is scaled to controls: 0 for no effect and ±100 for the full control effect.

SMILES	FMDV inh	HCMV antiviral	Sm TGR inh	HCV inh	Vaccinia mCherry	VACV Venus inh
CN(C)C(CNC(=O)c1ccccc1OCc1ccc(Cl)cc1)c1ccco1 (stereo not drawn)	-29.4%	-10.7	5.1%	17.8µM*	?	-15.1%
COc1cc(NC(C)=O)ccc1-c1cc2ccccc2oc1=O	13.9%	-6.7	1.6%	-9.4%	-15.4%	-8.6%
COc1ccc(-c2nc(Cn3c(SCc4cccc(Cl)c4)nc4ccncc43)c(C)o2)cc1	?	-25.1	-19.6%	.	-14.3%	-6.7%
CN1C(=O)C(Cc2ccsc2)C(=O)N(C)C1=O	3.9%	-8.3	5.01µM*	15.5%	.	-4.2%
Cc1cc(Cl)ccc1OCC(=O)OCC(=O)Nc1ccc(F)c([N+](=O)[O-])c1	-2.3%	28.8	4.5%	21.6%	-13.7%	0.4%
CCOC(=O)N1CCc2c(sc3c2c(=O)n(CCc2ccccc2)c(=O)n3CC(=O)Nc2ccc(C)cc2)C1	-11.7%	-29.6	-1.6%	.	-17.2%	-5.4%
O=C(COC(=O)c1cc2ccccc2o1)NCc1ccco1	-7.6%	4.7	-24.0%	17.7%	.	.
O=C1/C(=C/Nc2ccc3c(c2)OCO3)CCc2ccccc21	?	-62.0*	?	?	?	-16.1%
CCc1ccc(CNC(=O)CCSCc2ccccc2F)cc1	-5.6%	-17.8	6.4%	.	-5.5%	-3.3%
COc1ccc(C[C@H]2CN3C(=NC[C@H]3Cc3ccccc3)N2CCNC(=O)CCC2CCCCC2)cc1	-21.9%	?	-9.5%	-6.6%	11.2µM*	?
CCc1ccc(N=c2c([N+](=O)[O-])nn(-c3ccc4c(c3)OCCO4)n2O)cc1	2.4%	23.1	10µM*	-10.0%	-13.4%	-6.7%
COc1ccc(C2C(=O)N(C3CCCCC3)CC(=O)N2C2CCCCC2)cc1 (stereo not drawn)	-15.3%	?	0.3%	9.2%	-3.7%	-9.7%
Cc1nn(C)c(C(=O)Nc2ccc(S(=O)(=O)NC34CC5CC(CC(C5)C3)C4)cc2)c1Br	-19.0%	.	-10.3%	10µM*	12.6µM*	?
COc1ccc(CNC(=O)c2ccc(CS(=O)(=O)c3ccccc3OC)o2)cc1	-13.2%	-22.6	9.3%	.	-7.7%	-6.6%
O=Nc1c(O)n(Cc2ccc(Cl)cc2)c2ccccc12	2.5%	18.5	-8.1%	-9.5%	-25.6%	-25.5%
Cc1ccc2c(=O)cc(CSc3nnc(-c4ccccc4)n3C)[nH]c2c1C	35.5%	0.9	-4.8%	.	14.3%	-5.1%
Cc1ccc(Cc2c(C)c(C#N)c3[nH]c4ccccc4n3c2=O)cc1	?	-33.5	-15.9%	11.2µM*	.	.
COC(=O)c1c(NC(=O)CCS(=O)(=O)c2ccccc2)sc2c1CCN(C)C2	-8.5%	-90.1*	?	-16.1%	?	?
CC[n+]1ccc2cc(OC)c(OC)cc2c1Cc1ccc(OC)c(OC)c1	-17.6%	.	?	-18.1%	i	-5.3%
Cc1ccc(C2/C(=C(/O)c3cnn(-c4ccccc4)c3C)C(=O)C(=O)N2CCCN2CCOCC2)o1 (stereo not drawn)	.	.	10µM*	.	.	.
Cc1c(CCOC(=O)C23CC4CC(CC(C)(C4)C2)C3)sc[n+]1Cc1ccccc1	15.8µM*	17.3	-15.0%	-1.6%	.	.
COc1ccc(Cc2nnc(SCC(=O)c3ccc(OC)cc3)o2)cc1	.	-34.1	1.8%	?	-29.7%	?
Cc1ccc(C(=O)Nc2ncc(C)s2)s1	-10.1%	1.0	-6.8%	3.7%	-15.5%	-14.5%
CC(=O)O[C@@H]1[C@H]2[C@@H](C[C@@H](C)[C@@H]3C=CC(=O)[C@@]13C)OC(=O)[C@@H]2C	0.0%	-1.9	0.4%	21.9%	-27.3%	?
Cc1ccc(C)c(S(=O)(=O)N2CCCCC2CCNC(=O)C(=O)NCc2ccco2)c1 (stereo not drawn)	?	-33.0	-14.7%	11.2µM*	?	?
SMILES	FMDV inh	HCMV antiviral	Sm TGR inh	HCV inh	Vaccinia mCherry	VACV Venus inh
O=C(CC1NCCc2ccccc21)Nc1ccc(Oc2ccccc2)cc1 (stereo not drawn)	?	?	0.0%	11.2µM*	-16.3%	-10.8%
COc1ccc(NCc2nc3ccccc3n2CCOc2ccc(C)cc2)cc1	?	?	-9.4%	8.91µM*	-26.3%	?
CCN(CC(=O)Nc1c(F)cccc1F)C(=O)c1ccc(C)c(S(=O)(=O)N2CCCCC2)c1	-2.3%	.	2.0%	?	-1.3%	-10.7%
CCCCCC(O)(c1ccccc1)C(CN1CCOCC1)c1ccccc1 (stereo not drawn)	?	-60.3*	11.9%	?	.	.
Cc1cc(C)cc(N=c2c([N+](=O)[O-])nn(-c3ccc4c(c3)OCCO4)n2O)c1	-22.3%	0.0	2.5%	?	?	-19.9%
COc1ccc(-n2c(Cn3nc(C(F)(F)F)cc3C)n[nH]c2=S)cc1	-4.2%	18.2	-0.1%	1.3%	-18.6%	-18.2%
CC(Oc1cc2oc(=O)c3c(c2cc1Cl)CCC3)C(=O)NCc1ccncc1 (stereo not drawn)	-23.3%	0.0	-12.6%	-1.3%	-6.8%	-13.8%
COC(=O)c1cccc(NC(=O)c2cc3sccc3n2C)c1	15.8%	177.0	5.7%	14.1µM*	i	-10.5%
CCOC(=O)c1ccc(NC(=O)CC2Sc3ncnn3C2=O)cc1 (stereo not drawn)	-7.7%	-29.1	1.58µM*	?	.	.
Cc1[nH]c2ccccc2c1/C=N/Nc1nc(Nc2ccc(F)cc2)nc(N2CCOCC2)n1	-17.1%	-8.8	-3.0%	8.91µM*!	-20.3%	-18.1%
Cc1ccc(C)c2sc(N3CCN(C(=O)c4ccco4)CC3)nc12	-21.4%	2.4	56.2µM*	.	i	-7.2%
Cc1cccc(OCCCC(=O)Nc2ccc(N3CCCCC3)cc2)c1	-15.5%	-23.5	-20.4%	-14.0%	-1.8%	-5.0%
CC1=CC(c2ccccc2)n2nc(NC(=O)CCCC(=O)O)nc2N1 (stereo not drawn)	-15.3%	16.1	20µM*	10.1%	-13.8%	-6.3%
COc1ccc(N(CC(=O)NC2CC3CCC2C3)S(=O)(=O)c2ccc(C)cc2)cc1Cl (stereo not drawn)	-15.1%	-31.1	.	.	i	?
O=C1C2CC=CCC2C(=O)N1c1ccc(NCCc2ccc(O)cc2)c([N+](=O)[O-])c1 (stereo not drawn)	?	14.6	-0.6%	12.6µM*	-29.6%	-17.5%
CCOc1ccc2cc(C3CC(c4ccco4)=NN3S(C)(=O)=O)c(=O)[nH]c2c1 (stereo not drawn)	51.1%	-17.4	3.16µM*	8.0%	.	.
Cc1cccc(NC(=S)NNC(=O)COc2ccc(Cl)cc2Cl)c1	-23.7%	16.3	-20.5%	23.9%	i	-28.4%
COC(=O)c1ccccc1NC(=O)CCS(=O)(=O)c1nc(-c2ccc3c(c2)OCO3)cc(C(F)(F)F)n1	?	-69.7*	-20.9%	.	-8.9%	-15.7%
COCCCNC(=O)c1ccc(C2SCC(=O)N2Cc2ccco2)cc1 (stereo not drawn)	-0.3%	-18.3	?	11.6%	i	-0.8%
Cc1ccc(C)c(NC(=O)CN2C(=O)COc3ccc(Cl)cc32)c1	-7.7%	-1.5	-0.3%	.	-14.4%	-13.1%
Cc1cccc(C)c1NC(=O)C(Cl)=C(Cl)Cl	1.3%	-89.0*	.	-26.1%	?	-21.3%

Assay outcomes: PubChem BioAssay, National Center for Advancing Translational Sciences (NCATS)
